Measurements from the supplement of paper PMC6555819.

These sequences were tested on PPARg DBDmut IVT, anti-PPARg (DBD mutation: PPARg1 K132A/R137A, NR concentration 270 nM) (assay: PBM binding z-score (relative to random genomic background probes); higher = stronger binding; sequences stand for … in GC…GCGATTGACAGCGTAGAATGAAGG).
Summary of the method: (§1)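 Probes were double-stranded and carried 34-nt variable regions with direct-repeat seeds, single-nucleotide variants, half-site ablations and random human genomic background sequences, printed on custom Agilent 4×180K protein-binding microarrays. Arrays were incubated 1 h with ligand-free nuclear receptor dimers in PBS pH 7.4, 2% milk, 0.02% Triton X-100, 1 mM DTT, 0.2 mg/mL BSA and 0.4 mg/ml salmon testes DNA. Antibodies against each partner (one per run) detected binding, and scanned fluorescence was regression-normalized. Binding z-scores use the random background probes as reference.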
With CCAACTAGGTCAGAACAGGACAGTGAAGGATGAT the PBM binding z-score was 1.17.
With CATACAGGGTCAGCTAGGCCAGAGAAGGGACGGC the PBM binding z-score was -0.117.
TGAATGACGTTATAAGATCAGGGAACGTTGCAAA gave a PBM binding z-score of 0.502.
Sequence ATCTCTCGGTAACCAAGTTCAGTGAATGCCGAAC has a PBM binding z-score of 0.409.
CCTAGCAGGCCAATCTGGGTCACCCAAGGCTTGA was tested, and the PBM binding z-score was -1.35.
In the case of GCTTGTCGATCAAGGTTAAGAAAGACTAAGCTAA, the PBM binding z-score is reported as 0.0381.
Sequence ATATGTAGGTTAAGGGTCACTCAGGTTGGTTCGC has a PBM binding z-score of 2.59.
With GCTGCTAGGTTAGGTTGGTCAGCTAACGGGTACG the PBM binding z-score was -0.928.
ATCGAAAGGTCGACGAGGTGAGTGTACACCGTTT gave a PBM binding z-score of 0.365.
CAAACTAGGTCACGAAAGGTCAAGGTCGAATGAC showed a PBM binding z-score of 2.59.
TAGCCTAGGTCAGATGGGGCCAGTATACGCTATA was tested, and the PBM binding z-score was -0.361.
In the case of ATCGCAAGGTCGTGAGGTGAGTATACAGAAAGGC, the PBM binding z-score is reported as -0.102.
With TAGCATAGGTCATGGGCCAGTATACCACGCGAAC the PBM binding z-score was 0.0731.
With TCTGCTAGGTCAGCTGGTCAGCTAACGAGCTGCC the PBM binding z-score was -0.593.
Sequence GCTGTTAGGTCAGGTTGGTCAGCTAACGGGTACG has a PBM binding z-score of 0.313.
TCGGCTAGGTCAGTTGGTCAGCTAACGAGCTGCC gave a PBM binding z-score of -0.778.
Sequence CCCATTAGTTGACCATAAGGGCAACCGAAGCTCG has a PBM binding z-score of -0.0766.
In the case of TAGCTTAGGTCATTGGGCCAGTATAGTACGCATC, the PBM binding z-score is reported as 0.108.
CCTTACGGGGCACTGACAGGTTATAGCATTTGGA gave a PBM binding z-score of -0.753.
Work on TCGAGTAGGTTACCGATGGGGCATTCAGCTTTCT yielded a PBM binding z-score of -0.945.
For TCTATTAGTTGATTAGGGCATCCGAAACAGCGGA, the PBM binding z-score was 0.919.
Work on TCTGCTAGGTCGGTTGGTCAGCTAACGAGCTGCC yielded a PBM binding z-score of -0.00426.
CGAACTAGGTCAGAACATGACAGTGAAGGATGAT gave a PBM binding z-score of 1.77.
Sequence TTACCAAGGTGAGCCGAGGTCGTTGATCCAACTC has a PBM binding z-score of 0.067.
With CAAACTAGGTCACCGGAAGGTCAACGTCCGCATG the PBM binding z-score was 1.2.
In the case of CCTACTGGGCCACGAAAAGTCATTGATTCAGTGA, the PBM binding z-score is reported as -0.417.
With AATACAGGGTCATCGTAGACCAGAGTACGCACAG the PBM binding z-score was 0.874.
Work on CCTTACGGGTCACTCCAGGCTATAGCATCGGAGT yielded a PBM binding z-score of -0.418.
Work on CCACACAGGTGAAAGGTAACTCAGTCTGGTACGC yielded a PBM binding z-score of 0.1.
Work on TCCGACAGGTGAAGGTAACTCAGGTACGCAGTCG yielded a PBM binding z-score of -0.742.
Sequence ATCGATAGGTCGACGAGGTGAGTATACACCGTTT has a PBM binding z-score of -0.138.
In the case of TAGCCTAGGTCATGCAGGCCAGTATAGTGTCGGC, the PBM binding z-score is reported as 0.0782.
CGTCCAACGTCAGAGAGGTCAGTGAATGCCGAGT showed a PBM binding z-score of -0.969.
In the case of CCCTACGGGTCACTGACAGGTTATAGCATTTGGA, the PBM binding z-score is reported as -0.444.
In the case of AGAATGAGGTTACCAAACATCAGGGAAACGCTTG, the PBM binding z-score is reported as 0.505.
With CCTACTGGGCCATTCAGAGGTGATTGATCATATG the PBM binding z-score was -0.0997.
With CCTACCAGGCCAGGGTCACTCAAGCATTTCGCTT the PBM binding z-score was -1.26.
CGAACTAGGTCATCCAGGACAATGAATACATTGA gave a PBM binding z-score of 1.7.
In the case of ACTAGTTGGTGAGCTGAGGTCACACACAATTCGG, the PBM binding z-score is reported as 0.0784.
For CGTCCAAGCTCAAAGGTCAGTGAAGAGATGACGG, the PBM binding z-score was -0.869.

Each sequence was assayed on PPARg homodimer (NR concentration 180 nM) in the same assay as above.
Summary of the method: as §1
With CCAACTAGGTCAGAACAGGACAGTGAAGGATGAT the PBM binding z-score was 1.73.
CATACAGGGTCAGCTAGGCCAGAGAAGGGACGGC was tested, and the PBM binding z-score was 1.9.
With TGAATGACGTTATAAGATCAGGGAACGTTGCAAA the PBM binding z-score was 0.0586.
ATCTCTCGGTAACCAAGTTCAGTGAATGCCGAAC showed a PBM binding z-score of 0.702.
CCTAGCAGGCCAATCTGGGTCACCCAAGGCTTGA was tested, and the PBM binding z-score was 0.456.
GCTTGTCGATCAAGGTTAAGAAAGACTAAGCTAA gave a PBM binding z-score of -0.626.
With ATATGTAGGTTAAGGGTCACTCAGGTTGGTTCGC the PBM binding z-score was 3.56.
Sequence GCTGCTAGGTTAGGTTGGTCAGCTAACGGGTACG has a PBM binding z-score of -0.465.
ATCGAAAGGTCGACGAGGTGAGTGTACACCGTTT was tested, and the PBM binding z-score was 1.48.
Sequence CAAACTAGGTCACGAAAGGTCAAGGTCGAATGAC has a PBM binding z-score of 5.42.
Sequence TAGCCTAGGTCAGATGGGGCCAGTATACGCTATA has a PBM binding z-score of 0.556.
With ATCGCAAGGTCGTGAGGTGAGTATACAGAAAGGC the PBM binding z-score was 0.794.
TAGCATAGGTCATGGGCCAGTATACCACGCGAAC was tested, and the PBM binding z-score was 2.07.
Work on TCTGCTAGGTCAGCTGGTCAGCTAACGAGCTGCC yielded a PBM binding z-score of 0.0537.
Work on GCTGTTAGGTCAGGTTGGTCAGCTAACGGGTACG yielded a PBM binding z-score of 1.07.
For TCGGCTAGGTCAGTTGGTCAGCTAACGAGCTGCC, the PBM binding z-score was 0.3.
With CCCATTAGTTGACCATAAGGGCAACCGAAGCTCG the PBM binding z-score was 2.18.
TAGCTTAGGTCATTGGGCCAGTATAGTACGCATC showed a PBM binding z-score of 1.34.
With CCTTACGGGGCACTGACAGGTTATAGCATTTGGA the PBM binding z-score was 0.227.
Work on TCGAGTAGGTTACCGATGGGGCATTCAGCTTTCT yielded a PBM binding z-score of -0.276.
TCTATTAGTTGATTAGGGCATCCGAAACAGCGGA was tested, and the PBM binding z-score was 1.28.
TCTGCTAGGTCGGTTGGTCAGCTAACGAGCTGCC showed a PBM binding z-score of -1.51.
For CGAACTAGGTCAGAACATGACAGTGAAGGATGAT, the PBM binding z-score was 1.17.
Work on TTACCAAGGTGAGCCGAGGTCGTTGATCCAACTC yielded a PBM binding z-score of -0.0527.
CAAACTAGGTCACCGGAAGGTCAACGTCCGCATG was tested, and the PBM binding z-score was 6.53.
In the case of CCTACTGGGCCACGAAAAGTCATTGATTCAGTGA, the PBM binding z-score is reported as 0.0392.
Work on AATACAGGGTCATCGTAGACCAGAGTACGCACAG yielded a PBM binding z-score of 2.94.
CCTTACGGGTCACTCCAGGCTATAGCATCGGAGT gave a PBM binding z-score of 0.988.
CCACACAGGTGAAAGGTAACTCAGTCTGGTACGC gave a PBM binding z-score of 1.3.
With TCCGACAGGTGAAGGTAACTCAGGTACGCAGTCG the PBM binding z-score was -0.0885.
Sequence ATCGATAGGTCGACGAGGTGAGTATACACCGTTT has a PBM binding z-score of 0.219.
TAGCCTAGGTCATGCAGGCCAGTATAGTGTCGGC gave a PBM binding z-score of 1.52.
CGTCCAACGTCAGAGAGGTCAGTGAATGCCGAGT gave a PBM binding z-score of 1.24.
CCCTACGGGTCACTGACAGGTTATAGCATTTGGA showed a PBM binding z-score of 2.79.
For AGAATGAGGTTACCAAACATCAGGGAAACGCTTG, the PBM binding z-score was 0.76.
CCTACTGGGCCATTCAGAGGTGATTGATCATATG gave a PBM binding z-score of 0.152.
CCTACCAGGCCAGGGTCACTCAAGCATTTCGCTT gave a PBM binding z-score of 1.75.
Sequence CGAACTAGGTCATCCAGGACAATGAATACATTGA has a PBM binding z-score of 1.95.
Work on ACTAGTTGGTGAGCTGAGGTCACACACAATTCGG yielded a PBM binding z-score of 2.24.
With CGTCCAAGCTCAAAGGTCAGTGAAGAGATGACGG the PBM binding z-score was 3.43.
